Source: PubChem (National Center for Advancing Translational Sciences (NCATS))
An excerpt weighted towards active compounds, which were near 0.71% of everything screened.
TR SRC2 fluor cs = counter-screen for TRb-SRC2 inhibitors: fluorescence interference. TRb/SRC2 Texas Red total fluorescence interference. Potency, µM (series often up to 106 µM), for the others: top-dose fluorescence change, negative = quenching. 0.29% of 280,000 active. AID 1479; active = well fitted curve in either direction with a large enough effect; inconclusive = small, poorly fitted or top-dose-only effect; also: % is scaled to controls: 0 for no effect and ±100 for the full control effect
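Human TRβ ligand-binding domain (0.6 uM) and Texas Red SRC2 peptide (20 nM) in Tris buffer with 1 uM T3 and 5% DMSO were incubated with pinned compound for 5 hr at ambient temperature. Total fluorescence was computed as S + 2P (555/632 nm).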
TRb-SRC2 inh = inhibitors of human thyroid hormone receptor beta-SRC2 interaction; P10828; TRbeta-SRC2 peptide binding, fluorescence polarization; receptor liganded with 1 µM T3; Potency, µM (series often up to 106 µM), for inactives: at the top dose activity change, negative = inhibition, hits mostly inhibitors; 0.065% of 280,000 active; AID 1469;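 also: plate controls were bound peptide for no effect and peptide without receptor for full effect; nearly all actives have a fitted effect of over 50% in size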
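Polarization signal, normalized between peptide-alone and full complex controls, measured compound effects on T3-liganded human TRb LBD (0.6 uM) binding 20 nM Texas Red SRC2 peptide after 5 hr.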
RECQ1 helicase = inhibitors of human RECQ1 DNA helicase; AID 2549; RECQ1 DNA unwinding, red fluorescence kinetic read; Potency, µM (top dose mostly 57.3 µM), for the others: top-dose activity, negative = inhibition, hits mostly inhibitors; 0.54% of 240,000 active; P46063;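 also: plate controls were vehicle for no effect and no enzyme for full effect; nearly all actives have a fitted effect of over 30% in size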
Target sequence (P46063 whole entry, looked up): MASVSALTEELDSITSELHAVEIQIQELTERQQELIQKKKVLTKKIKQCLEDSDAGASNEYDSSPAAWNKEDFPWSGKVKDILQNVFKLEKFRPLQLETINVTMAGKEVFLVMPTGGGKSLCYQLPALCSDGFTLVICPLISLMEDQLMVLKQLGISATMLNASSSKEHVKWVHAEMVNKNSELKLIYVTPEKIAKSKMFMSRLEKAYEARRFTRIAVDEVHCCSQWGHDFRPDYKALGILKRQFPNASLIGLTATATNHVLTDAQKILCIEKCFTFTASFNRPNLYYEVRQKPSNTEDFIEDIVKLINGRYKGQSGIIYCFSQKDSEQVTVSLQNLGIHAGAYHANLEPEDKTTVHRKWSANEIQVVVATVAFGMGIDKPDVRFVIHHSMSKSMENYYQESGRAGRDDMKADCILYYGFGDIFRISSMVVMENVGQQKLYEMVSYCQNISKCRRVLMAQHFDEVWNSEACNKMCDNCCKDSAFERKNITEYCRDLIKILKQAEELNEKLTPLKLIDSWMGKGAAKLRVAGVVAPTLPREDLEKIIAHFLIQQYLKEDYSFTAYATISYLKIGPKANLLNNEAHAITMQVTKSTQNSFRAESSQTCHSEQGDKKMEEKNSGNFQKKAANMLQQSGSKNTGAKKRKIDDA
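50 nM RECQ1T1 preincubated 15 min with compound in Tris pH 8.0 buffer with MgCl2, DTT, Tween-20 and 2.5 ug/ml poly(dI-dC); started with 200 nM TAMRA/BHQ-2 forked duplex and 2 mM ATP. Unwinding read as fluorescence (525/598 nm), two reads 2 h apart.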
ERG-DNA inh = blocks human ERG Ets domain binding to DNA. Potency, µM (titrated, usually from 76.9 µM), for the others: at the highest dose FP activity, negative = inhibition, most hits filed as inhibitors. 0.028% of 370,000 active. fluorescence polarization, His-ERG Ets domain / labelled DNA. P11308; active = well fitted inhibition curve with a large enough effect in the polarisation, with a control signal flat; inconclusive = small, poorly fitted or top-dose-only effect, or effect the other way, or a change in a side signal; inactive = no such curve, though single readings can be large or run the other way; the % refers to the polarisation;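 also: polarization taken with two DNA probes labelled with fluorescein and Texas red; % of control where 0% means no effect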
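His-tagged ERG Ets domain (1 uM in the protein solution; 300mM KCl, 50mM Tris-HCl, 1mM EDTA, 1mM DTT, pH 7.5) received compound, then a probe mix of 5 nM fluorescein-DNA and 100nM Texas-615-DNA. Fluorescence polarization was read for both dyes.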
GoLoco inh red = RGS12 GoLoco-Gai1 interaction inhibition | P63096 | Gai1:RGS12 GoLoco peptide FP, rhodamine, 10 min | Potency, µM (series often up to 61.6 µM), for the others: at the top dose activity, negative = inhibition, actives largely listed as inhibitors | 0.44% of 230,000 active; active = well fitted inhibition curve with a large enough effect, not every such curve was filed as active; inactive = no such curve, though single readings can be large or run the other way; also: % is scaled to controls: 0 for no effect and ±100 for the full control effect; nearly all actives have a fitted effect of over 30% in size
BLM helicase inh = Bloom syndrome helicase (human) inhibition; P54132; recombinant BLM DNA unwinding, fluorescence dequenching; Potency, µM (series often up to 56.1 µM), without a hit: at the highest dose activity change, negative = inhibition, hits mostly inhibitors; 0.2% of 350,000 active;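 also: plate controls were vehicle for no effect and no enzyme for full effect; nearly all actives have a fitted effect of over 35% in size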
An asterisk follows results filed as active; i = inactive; ? = inconclusive; . = no result shown; ! = not active in a repeat; [ ] = remark or other dose. Unless noted, calls follow the shape of the dose curve; as a rule, active = well fitted curve in the direction sought with a large enough effect; inconclusive = small, poorly fitted or top-dose-only effect, or another doubt; inactive = no such curve, though single readings can be large; an effect the other way counts as inactive or inconclusive. Potency is read from the fitted curve at half-maximal effect.

SMILES | TR SRC2 fluor cs | TRb-SRC2 inh | RECQ1 helicase | ERG-DNA inh | GoLoco inh red | BLM helicase inh
O=C(NCCc1ccccc1)c1nnc(Cc2cccc(F)c2)o1 | 0.0056µM*[quencher] | -23% | . | 5% | . | -6%
C=C(C)C(=O)Nc1cccc(C2=NOC3(C2)C[C@@H](C(N)=O)N(C(=O)c2ccc(Cl)cc2)C3)c1 (some centres not stated) | -3% | 1% | 13µM* | -3% | 1% | -19%
COC(=O)C(C(=O)OC)[C@@H]1O[C@@]23COC=C[C@]2(C)[C@H]3c2ccccc21 | 0% | -3% | 0% | . | -12% | 1%
O=c1c(C(c2ccccc2)c2c(O)sc3ccccc3c2=O)c(O)sc2ccccc12 | -4% | 21% | 32µM* | . | 9% | ?
CN1CCC(=C2c3ccccc3Sc3ccccc32)CC1 | 0% | 2% | 9% | 12% | 18µM*! | -12%
COc1ccc(N2CC(NC(=O)C3CC3)CC2=O)cc1 (configuration not stated) | -1% | -1% | . | 4% | . | 2%
O=C(O)CC(C(=O)O)N1C(=O)/C(=C/C=C/c2ccco2)SC1=S (configuration not stated) | ? | 1% | 4µM* | 40% | -4% | 107%
CC[N+]1(CC(O)COC2CC(C)CC(C)(C)C2)CCOCC1 (configuration not stated) | -2% | -1% | 0% | 1% | 5.6µM* | -2%
CCC(C)Nc1ccc(NC(C)CC)cc1 (configuration not stated) | ? | -30%[201 µM] | -26% | -23% | 32µM* | .
CN[C@@H]1NC(=O)c2ccccc2N1Cc1ccc(F)cc1 | . | . | . | . | -2%[14.2 µM] | .
COc1ccc(CNC(=O)COC(=O)Cc2ccc(Cl)cc2Cl)cc1 | 35µM*[quencher] | ? | -16% | 4% | -7% | -6%
CCS(=O)(=O)Nc1ccc(-c2cc(-c3ccccc3)c3cc(C)ccc3n2)cc1 | 0.14µM*[quencher] | -15%[53 µM] | 0% | . | -15% | -3%
O=C(c1cc(O)c(O)c([N+](=O)[O-])c1)c1ccccc1F | ? | 4% | 2.2µM* | 2% | -6% | .
COn1cnnc1-c1ccccc1 | -4% | -2% | -2% | -3% | 8.9µM* | 0%
C[N+]1(CC(O)COCC2COc3ccccc3O2)CCOCC1 (configuration not stated) | 4% | -8% | i | 15% | 2µM* | 2%
Cn1nnc(NC(=O)/C=C/c2ccco2)n1 | -4% | -11% | 11% | 5% | 3% | -2%
CC(C)(C)c1ccc(C(=O)NCCc2csc3nc(-c4ccccc4F)nn23)cc1 | -2% | 2% | . | -1% | . | -8%
CSc1ccc(/C=N/NC(=O)c2ccc(C)c(C)c2)cc1 | 1% | 8% | 1% | 5% | 94% | 28µM*
CCOC(=O)C1=C(CSc2nc(-c3ccccc3)ccc2C#N)OC(N)=C(C#N)C1c1ccc(OC)cc1 (configuration not stated) | 2% | 8% | 10µM* | 28% | 41% | -13%
NC(=O)CCC1NC(=O)C(Cc2ccccc2)NC(=O)C(Cc2ccc(O)cc2)NC(=O)CCSSCC(C(=O)N2CCCC2C(=O)NC(CCCN=C(N)N)C(=O)NCC(N)=O)NC(=O)C(CC(N)=O)NC1=O (configuration not stated) | . | . | . | . | . | 5%
CC1=CC(C)(C)N2C(=O)C(=Nc3ccc(O)cc3)c3cccc1c32 | 3% | 35µM* | -29% | ? | -19% | 32µM*
Cc1cc(C(=O)O)ccc1-c1ccc(/C=C2\SC(=O)N(CC(=O)Nc3ccc4c(c3)OCO4)C2=O)o1 | . | . | . | . | . | 11µM*
COc1ccc(CCNC(=O)c2cnc3sc(N4CCOCC4)nn3c2=O)cc1 | ? | -6% | . | -2% | . | -2%
COCC(=O)N1CCC2(CC1)CN(C(=O)Nc1cccc(C#N)c1)C2 | . | . | -11% | . | -4% | 2%
O=C(O)c1ccc2c3c(ncnc13)-c1ccccc1C2=O | 4% | -13% | i | -8% | 18µM* | -2%
SMILES | TR SRC2 fluor cs | TRb-SRC2 inh | RECQ1 helicase | ERG-DNA inh | GoLoco inh red | BLM helicase inh
COc1ccc(C(CCN2CCCCC2)c2c(OC)cc(OC)c3c(-c4ccccc4)cc(=O)oc23)cc1 (configuration not stated) | -1% | 1% | 7% | -3% | 12% | 2%
C/C(=N\NC(=O)c1ccc(C)cc1C)c1ccc2c(c1)OCO2 | 0% | 2% | -3% | 0% | 4% | -2%
COc1cc(CNc2ccc(O)cc2)cc(Br)c1OCc1ccccc1F | -3% | 2% | -4% | -28% | -27% | ?
Cn1c(=O)c2c(-c3ccccc3)n3c4ccccc4nc(-c4ccccc4)c3c2n(C)c1=O | -2% | 7% | . | -2% | . | -2%
C=CC1=C(C)C2=NC1=CC1=NC(=CC3=NC(=CC4=NC(=C2)C(C)=C4CCC(=O)O)C(CCC(=O)O)=C3C)C(C=C)=C1C.[Zn] | 28µM*[fluorescent] | 13µM* | 13µM* | . | 5.6µM* | 35µM*
CCCC(=O)OCCNc1cc(SCc2ccco2)c2nonc2c1[N+](=O)[O-] | 6% | -10% | 3% | 7% | -2% | 13µM*
CC12CCC=CC1C(c1ccc3ccccc3c1Br)N(Cc1ccccc1)C2=O (configuration not stated) | -1% | 7% | -1% | . | . | -10%
Oc1cc2c(cc1O)[C@H]1c3ccc(O)c(O)c3OC[C@@]1(O)C2 | -2% | 1% | -18% | -15% | 4µM*! | -3%
Cc1ccc(-n2sc3ccccc3c2=O)cc1 | -1% | -5% | -1% | 5% | 10µM* | -1%
O=C(Cn1c(-c2cccs2)cc2ccccc21)NCCCN1CCN(c2ccccc2F)CC1 | 6% | 3% | . | 3% | . | -7%
N#C/C(=C\c1ccc(O)c(O)c1)C(=O)Nc1cccc2ncccc12 | . | . | . | 0% | . | 13µM*
C[N+]1(CCCC[N+]2(C)CCCCCCC2)CCCCCCC1 | . | . | . | . | 7%[14.2 µM] | .
CCN(C(=O)CSc1nnc(-c2cc3occc3n2C)n1-c1ccccc1C)c1ccccc1 | 79µM*[quencher] | -21% | . | 5% | . | -3%
Cc1ccc2nc(-c3ccc(NS(C)(=O)=O)cc3)cc(-c3ccccc3)c2c1 | . | . | -31% | 5% | 7% | -28%
O=C(NCc1ccc(F)cc1)c1cc(-c2ccc(Cl)cc2)n[nH]1 | -2% | 3% | . | 10% | . | -3%
COC(=O)Cn1cccc1C(=O)c1ccccc1 | 0% | 2% | -1% | 5% | 0% | 0%
CCn1c(/C=C/Nc2ccccc2)[n+](CC)c2cc(Cl)c(Cl)cc21 | -2% | -4% | -3% | 5% | 1.6µM* | 26%
O=C(/C=C\c1ccc(O)c(O)c1)O[C@@H]1C[C@](O)(C(=O)O)C[C@@H](O)[C@@H]1O | -2%[53 µM] | -3%[53 µM] | -4%[25.9 µM] | . | -11%[21.6 µM] | 1%[21.4 µM]
